What all share (test): DAPPL (digital affinity profiling via proximity ligation, sequencing); 10 mM Tris-HCl pH 7.5, 50 mM NaCl, 1 mM DTT, 4% glycerol, room temperature, 30 min; GST-TFs on glutathione beads, 16-mer random dsDNA library, 0.1% formaldehyde crosslink after washing; high values mean tight binding
The target of assay [1] is T1, FEV (Homo sapiens, UniProt Q99581 1-238).
T1 sequence: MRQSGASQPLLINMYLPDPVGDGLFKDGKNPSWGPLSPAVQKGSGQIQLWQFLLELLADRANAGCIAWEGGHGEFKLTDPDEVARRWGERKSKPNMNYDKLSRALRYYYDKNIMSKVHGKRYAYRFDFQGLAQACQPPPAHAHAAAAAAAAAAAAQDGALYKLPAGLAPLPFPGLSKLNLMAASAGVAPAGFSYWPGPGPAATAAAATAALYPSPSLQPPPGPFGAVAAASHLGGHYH
Conditions: protein: recombinant; tags: N-terminal GST; dsDNA, one strand shown. Put shortly: (§1)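 Yeast served to express human transcription factors as GST fusions, which were then captured on glutathione beads and labelled with DNA barcodes. Pooled with a tag-only sample, they were incubated with 200 nmole of a 16-mer random double-stranded DNA library for 30 min at room temperature in Tris/NaCl/DTT/glycerol buffer, washed, crosslinked with 0.1% formaldehyde, ligated by proximity, amplified by PCR and sequenced. Dividing each hexamer's read frequency for a factor by its frequency for the tag-only sample gives the binding signal.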

Assay [2] concerns the target ETV5 (Homo sapiens, UniProt P41161 1-510). The note with it: protein: recombinant; tags: N-terminal GST; dsDNA, one strand shown. Put shortly:
as §1

The target in assay [3] is HSF1 (Homo sapiens, UniProt Q00613 1-529). The note with it: protein: recombinant; tags: N-terminal GST; chain copies: 3; dsDNA, one strand shown. An outline of the steps: as §1
HSF1, sequence (Q00613 whole entry): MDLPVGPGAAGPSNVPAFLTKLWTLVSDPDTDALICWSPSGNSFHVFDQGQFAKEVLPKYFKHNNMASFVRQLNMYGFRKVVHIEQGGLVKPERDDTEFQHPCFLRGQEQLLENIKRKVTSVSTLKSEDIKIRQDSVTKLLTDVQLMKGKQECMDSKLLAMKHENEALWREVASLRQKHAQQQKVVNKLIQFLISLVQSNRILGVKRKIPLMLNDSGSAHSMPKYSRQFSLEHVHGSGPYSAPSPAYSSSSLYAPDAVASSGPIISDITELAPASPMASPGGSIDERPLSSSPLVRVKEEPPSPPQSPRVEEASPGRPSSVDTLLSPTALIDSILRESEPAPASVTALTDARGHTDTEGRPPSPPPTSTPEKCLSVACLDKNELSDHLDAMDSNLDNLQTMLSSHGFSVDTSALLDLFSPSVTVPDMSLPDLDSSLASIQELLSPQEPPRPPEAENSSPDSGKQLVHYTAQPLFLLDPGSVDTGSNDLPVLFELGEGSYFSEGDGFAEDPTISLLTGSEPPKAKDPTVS
Assay [4] has as its target T2, SPIC (Homo sapiens, UniProt Q8N5J4 1-248).
T2 sequence: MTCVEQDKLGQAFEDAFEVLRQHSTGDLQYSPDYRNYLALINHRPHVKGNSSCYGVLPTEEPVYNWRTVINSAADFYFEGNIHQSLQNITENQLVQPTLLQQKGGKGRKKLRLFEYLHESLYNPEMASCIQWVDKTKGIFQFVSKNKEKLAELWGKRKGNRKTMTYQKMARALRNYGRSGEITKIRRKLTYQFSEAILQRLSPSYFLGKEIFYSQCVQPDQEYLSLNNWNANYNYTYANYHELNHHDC
The note with it: protein: recombinant; tags: N-terminal GST; dsDNA, one strand shown. Put shortly:
as §1

For assay [5], the target named is ELF4 (Homo sapiens, UniProt Q99607 1-663). Conditions: protein: recombinant; tags: N-terminal GST; dsDNA, one strand shown. Put shortly:
as §1

Assay [6] has as its target T3, ELK4 (Homo sapiens, UniProt P28324-2 1-405).
T3 sequence: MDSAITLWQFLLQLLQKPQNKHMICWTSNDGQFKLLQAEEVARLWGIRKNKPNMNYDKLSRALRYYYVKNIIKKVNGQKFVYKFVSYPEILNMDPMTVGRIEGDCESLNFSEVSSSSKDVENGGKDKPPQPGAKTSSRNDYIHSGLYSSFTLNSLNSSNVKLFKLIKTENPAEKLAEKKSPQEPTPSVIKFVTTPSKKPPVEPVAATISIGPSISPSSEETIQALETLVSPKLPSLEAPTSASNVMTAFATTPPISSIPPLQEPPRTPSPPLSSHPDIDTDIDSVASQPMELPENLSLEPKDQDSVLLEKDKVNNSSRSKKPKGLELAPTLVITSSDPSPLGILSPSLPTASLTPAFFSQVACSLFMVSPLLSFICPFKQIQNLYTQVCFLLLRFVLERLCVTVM
Conditions: protein: recombinant; tags: N-terminal GST; dsDNA, one strand shown. Put shortly: as §1

Assay [7] concerns the target T4, ETV2 (Homo sapiens, UniProt O00321 1-342).
T4 sequence: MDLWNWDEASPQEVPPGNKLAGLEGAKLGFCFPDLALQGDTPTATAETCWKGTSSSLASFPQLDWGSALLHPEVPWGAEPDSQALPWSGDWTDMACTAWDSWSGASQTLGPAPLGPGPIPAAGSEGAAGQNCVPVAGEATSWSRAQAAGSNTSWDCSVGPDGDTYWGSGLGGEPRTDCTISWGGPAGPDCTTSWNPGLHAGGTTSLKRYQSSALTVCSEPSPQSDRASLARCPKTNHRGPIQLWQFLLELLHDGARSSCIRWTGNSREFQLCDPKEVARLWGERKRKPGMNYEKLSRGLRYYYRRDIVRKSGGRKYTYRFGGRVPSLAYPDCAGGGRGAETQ
Conditions: protein: recombinant; tags: N-terminal GST; dsDNA, one strand shown. Put shortly: as §1

In assay [8] the target is T5, ELF3 (Homo sapiens, UniProt P78545 1-371).
T5 sequence: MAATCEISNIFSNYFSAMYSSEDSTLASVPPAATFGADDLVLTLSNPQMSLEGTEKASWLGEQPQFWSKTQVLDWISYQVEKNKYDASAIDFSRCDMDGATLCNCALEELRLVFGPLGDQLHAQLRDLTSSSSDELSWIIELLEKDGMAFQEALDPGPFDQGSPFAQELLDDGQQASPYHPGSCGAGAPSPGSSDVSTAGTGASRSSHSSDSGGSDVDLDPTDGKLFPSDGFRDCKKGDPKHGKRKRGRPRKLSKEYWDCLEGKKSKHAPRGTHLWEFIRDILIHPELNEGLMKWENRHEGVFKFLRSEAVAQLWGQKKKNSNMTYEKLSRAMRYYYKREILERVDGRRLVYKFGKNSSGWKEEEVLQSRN
The note with it: protein: recombinant; tags: N-terminal GST; dsDNA, one strand shown. An outline of the steps: as §1

Assay [9] deals with CRX (Homo sapiens, UniProt O43186 1-299). Conditions: protein: recombinant; tags: N-terminal GST; dsDNA, one strand shown. Put shortly:
as §1

Assay [10] concerns the target ETV1 (Homo sapiens, UniProt P50549 1-477). Conditions: protein: recombinant; tags: N-terminal GST; dsDNA, one strand shown. An outline of the steps: as §1
The target in assay [11] is T6, ERF (Homo sapiens, UniProt P50548 1-548).
T6 sequence: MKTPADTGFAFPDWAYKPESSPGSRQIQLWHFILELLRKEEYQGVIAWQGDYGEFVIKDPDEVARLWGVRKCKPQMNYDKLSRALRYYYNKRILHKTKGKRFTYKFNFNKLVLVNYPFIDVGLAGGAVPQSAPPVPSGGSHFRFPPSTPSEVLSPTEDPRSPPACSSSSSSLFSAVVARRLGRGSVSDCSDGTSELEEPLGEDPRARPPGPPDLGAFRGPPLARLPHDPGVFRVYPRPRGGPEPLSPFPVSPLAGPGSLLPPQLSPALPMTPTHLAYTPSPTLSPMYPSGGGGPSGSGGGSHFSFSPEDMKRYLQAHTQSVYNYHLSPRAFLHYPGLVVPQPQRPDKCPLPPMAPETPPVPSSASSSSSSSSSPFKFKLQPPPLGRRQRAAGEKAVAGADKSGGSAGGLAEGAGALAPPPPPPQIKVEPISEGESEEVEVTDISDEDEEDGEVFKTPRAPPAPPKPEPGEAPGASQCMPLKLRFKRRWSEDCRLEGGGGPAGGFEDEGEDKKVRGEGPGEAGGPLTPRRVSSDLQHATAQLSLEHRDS
The note with it: protein: recombinant; tags: N-terminal GST; dsDNA, one strand shown. An outline of the steps:
as §1

Assay [12] deals with T7, ETV3L (Homo sapiens, UniProt Q6ZN32 1-361).
T7 sequence: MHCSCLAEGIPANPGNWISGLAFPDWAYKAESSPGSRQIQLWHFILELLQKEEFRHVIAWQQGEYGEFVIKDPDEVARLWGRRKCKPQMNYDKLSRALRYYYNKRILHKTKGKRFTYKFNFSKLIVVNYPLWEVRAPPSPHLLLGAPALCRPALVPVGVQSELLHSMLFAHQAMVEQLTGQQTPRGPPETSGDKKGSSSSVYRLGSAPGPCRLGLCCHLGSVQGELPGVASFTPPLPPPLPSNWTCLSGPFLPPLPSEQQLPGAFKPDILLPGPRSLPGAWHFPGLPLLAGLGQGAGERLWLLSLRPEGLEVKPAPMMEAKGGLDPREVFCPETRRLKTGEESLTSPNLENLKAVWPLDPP
The note with it: protein: recombinant; tags: N-terminal GST; dsDNA, one strand shown. Put shortly:
as §1

The target of assay [13] is T8, ETS2 (Homo sapiens, UniProt P15036 1-469).
T8 sequence: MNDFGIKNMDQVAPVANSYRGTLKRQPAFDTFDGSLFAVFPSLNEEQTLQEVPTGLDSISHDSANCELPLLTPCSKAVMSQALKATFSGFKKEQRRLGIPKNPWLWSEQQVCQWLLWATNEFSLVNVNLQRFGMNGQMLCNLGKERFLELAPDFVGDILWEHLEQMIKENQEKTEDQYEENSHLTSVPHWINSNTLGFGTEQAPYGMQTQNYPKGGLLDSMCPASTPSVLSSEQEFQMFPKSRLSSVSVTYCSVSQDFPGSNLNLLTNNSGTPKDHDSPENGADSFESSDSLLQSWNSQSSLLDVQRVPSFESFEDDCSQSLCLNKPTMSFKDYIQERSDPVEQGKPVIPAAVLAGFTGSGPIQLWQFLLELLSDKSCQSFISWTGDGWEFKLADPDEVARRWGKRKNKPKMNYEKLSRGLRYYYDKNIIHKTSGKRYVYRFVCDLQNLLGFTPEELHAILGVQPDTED
The note with it: protein: recombinant; tags: N-terminal GST; dsDNA, one strand shown. Put shortly: as §1

Assay [14] addresses T9, SPDEF (Homo sapiens, UniProt O95238 1-335).
T9 sequence: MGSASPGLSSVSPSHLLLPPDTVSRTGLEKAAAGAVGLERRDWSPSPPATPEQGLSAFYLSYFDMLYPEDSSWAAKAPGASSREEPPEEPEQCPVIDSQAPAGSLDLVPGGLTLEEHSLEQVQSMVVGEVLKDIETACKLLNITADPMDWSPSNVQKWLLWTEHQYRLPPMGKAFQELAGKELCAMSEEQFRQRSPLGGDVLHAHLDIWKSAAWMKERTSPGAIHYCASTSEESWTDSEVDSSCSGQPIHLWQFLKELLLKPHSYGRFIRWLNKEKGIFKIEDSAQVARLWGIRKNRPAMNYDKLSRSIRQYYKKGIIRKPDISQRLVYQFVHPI
Conditions: protein: recombinant; tags: N-terminal GST; dsDNA, one strand shown. Put shortly: as §1

For assay [15], the target named is T10, ETV7 (Homo sapiens, UniProt Q9Y603 1-341).
T10 sequence: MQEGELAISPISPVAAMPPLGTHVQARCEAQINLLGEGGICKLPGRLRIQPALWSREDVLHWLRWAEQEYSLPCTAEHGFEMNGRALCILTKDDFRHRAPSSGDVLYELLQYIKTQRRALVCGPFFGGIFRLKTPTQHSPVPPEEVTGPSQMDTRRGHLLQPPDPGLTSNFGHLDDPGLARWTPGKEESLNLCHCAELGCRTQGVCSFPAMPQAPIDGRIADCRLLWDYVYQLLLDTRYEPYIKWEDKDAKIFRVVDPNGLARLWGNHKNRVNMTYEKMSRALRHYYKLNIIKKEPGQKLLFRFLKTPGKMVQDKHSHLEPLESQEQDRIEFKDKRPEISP
Conditions: protein: recombinant; tags: N-terminal GST; dsDNA, one strand shown. An outline of the steps: as §1

In assay [16] the target is T11, ELF5 (Homo sapiens, UniProt Q9UKW6-2 1-255).
T11 sequence: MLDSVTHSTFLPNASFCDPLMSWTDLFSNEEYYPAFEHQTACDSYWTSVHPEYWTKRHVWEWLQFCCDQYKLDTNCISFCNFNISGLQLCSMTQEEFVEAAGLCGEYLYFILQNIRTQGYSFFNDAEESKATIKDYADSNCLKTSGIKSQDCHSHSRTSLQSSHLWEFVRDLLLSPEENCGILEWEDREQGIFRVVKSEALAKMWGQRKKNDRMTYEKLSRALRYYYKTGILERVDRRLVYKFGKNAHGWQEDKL
Conditions: protein: recombinant; tags: N-terminal GST; dsDNA, one strand shown. Put shortly:
as §1

Assay [17] addresses T12, ETV3 (Homo sapiens, UniProt P41162-2 1-143).
T12 sequence: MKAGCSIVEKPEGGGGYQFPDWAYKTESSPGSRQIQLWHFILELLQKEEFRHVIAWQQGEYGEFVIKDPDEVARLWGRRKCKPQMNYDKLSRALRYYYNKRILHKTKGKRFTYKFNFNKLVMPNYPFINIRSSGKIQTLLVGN
Conditions: protein: recombinant; tags: N-terminal GST; dsDNA, one strand shown. An outline of the steps:
as §1

Assay [18] has as its target ETV6 (Homo sapiens, UniProt P41212 1-452). Conditions: protein: recombinant; tags: N-terminal GST; dsDNA, one strand shown. Put shortly: as §1

ETV1, sequence (P50549 whole entry): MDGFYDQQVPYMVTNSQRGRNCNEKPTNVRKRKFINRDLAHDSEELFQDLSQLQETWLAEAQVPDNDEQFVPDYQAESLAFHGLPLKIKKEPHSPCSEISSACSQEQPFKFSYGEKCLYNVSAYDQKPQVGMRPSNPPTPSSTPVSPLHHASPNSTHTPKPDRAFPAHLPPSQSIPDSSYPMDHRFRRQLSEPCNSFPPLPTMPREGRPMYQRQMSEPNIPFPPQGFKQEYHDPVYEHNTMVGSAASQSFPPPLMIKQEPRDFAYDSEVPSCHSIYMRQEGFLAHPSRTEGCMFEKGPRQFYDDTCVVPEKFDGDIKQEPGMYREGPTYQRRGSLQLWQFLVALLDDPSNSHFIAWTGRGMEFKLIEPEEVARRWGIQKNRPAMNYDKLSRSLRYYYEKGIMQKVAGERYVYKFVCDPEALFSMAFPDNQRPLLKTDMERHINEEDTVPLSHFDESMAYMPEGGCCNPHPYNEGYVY
ETV6, sequence (P41212 whole entry): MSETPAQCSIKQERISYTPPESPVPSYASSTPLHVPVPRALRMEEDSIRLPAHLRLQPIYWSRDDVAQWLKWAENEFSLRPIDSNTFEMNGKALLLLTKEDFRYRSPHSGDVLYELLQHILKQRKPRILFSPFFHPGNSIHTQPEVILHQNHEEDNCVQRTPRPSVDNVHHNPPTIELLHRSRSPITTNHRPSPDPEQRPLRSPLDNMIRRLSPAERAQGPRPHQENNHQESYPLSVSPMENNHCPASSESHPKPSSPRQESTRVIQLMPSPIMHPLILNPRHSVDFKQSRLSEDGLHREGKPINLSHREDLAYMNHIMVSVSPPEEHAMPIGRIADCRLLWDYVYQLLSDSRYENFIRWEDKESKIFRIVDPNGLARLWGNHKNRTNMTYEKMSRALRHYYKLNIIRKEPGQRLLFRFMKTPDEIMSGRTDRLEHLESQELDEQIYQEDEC
CRX, sequence (O43186 whole entry): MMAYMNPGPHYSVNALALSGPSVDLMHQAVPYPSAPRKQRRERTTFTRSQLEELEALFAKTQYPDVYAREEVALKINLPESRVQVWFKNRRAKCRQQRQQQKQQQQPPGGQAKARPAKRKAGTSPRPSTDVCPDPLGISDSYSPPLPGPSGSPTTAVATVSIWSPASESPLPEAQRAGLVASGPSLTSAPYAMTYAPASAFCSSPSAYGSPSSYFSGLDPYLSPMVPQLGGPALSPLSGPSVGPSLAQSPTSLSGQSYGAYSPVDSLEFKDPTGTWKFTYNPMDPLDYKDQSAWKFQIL
ETV5, sequence (P41161 whole entry): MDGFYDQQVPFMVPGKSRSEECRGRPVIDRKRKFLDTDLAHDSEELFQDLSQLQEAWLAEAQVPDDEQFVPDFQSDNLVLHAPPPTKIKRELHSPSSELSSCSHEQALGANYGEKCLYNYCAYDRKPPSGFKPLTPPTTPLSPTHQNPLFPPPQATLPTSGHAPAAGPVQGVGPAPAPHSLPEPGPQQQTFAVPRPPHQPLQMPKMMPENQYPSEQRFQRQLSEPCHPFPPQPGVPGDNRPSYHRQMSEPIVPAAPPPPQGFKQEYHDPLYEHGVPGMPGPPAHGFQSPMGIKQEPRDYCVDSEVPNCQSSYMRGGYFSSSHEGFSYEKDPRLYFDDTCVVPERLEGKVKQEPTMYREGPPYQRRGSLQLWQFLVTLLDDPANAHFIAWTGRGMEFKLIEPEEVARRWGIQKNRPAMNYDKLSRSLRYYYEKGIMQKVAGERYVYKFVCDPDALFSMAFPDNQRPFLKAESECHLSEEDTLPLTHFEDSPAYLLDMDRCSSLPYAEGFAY
ELF4, sequence (Q99607 whole entry): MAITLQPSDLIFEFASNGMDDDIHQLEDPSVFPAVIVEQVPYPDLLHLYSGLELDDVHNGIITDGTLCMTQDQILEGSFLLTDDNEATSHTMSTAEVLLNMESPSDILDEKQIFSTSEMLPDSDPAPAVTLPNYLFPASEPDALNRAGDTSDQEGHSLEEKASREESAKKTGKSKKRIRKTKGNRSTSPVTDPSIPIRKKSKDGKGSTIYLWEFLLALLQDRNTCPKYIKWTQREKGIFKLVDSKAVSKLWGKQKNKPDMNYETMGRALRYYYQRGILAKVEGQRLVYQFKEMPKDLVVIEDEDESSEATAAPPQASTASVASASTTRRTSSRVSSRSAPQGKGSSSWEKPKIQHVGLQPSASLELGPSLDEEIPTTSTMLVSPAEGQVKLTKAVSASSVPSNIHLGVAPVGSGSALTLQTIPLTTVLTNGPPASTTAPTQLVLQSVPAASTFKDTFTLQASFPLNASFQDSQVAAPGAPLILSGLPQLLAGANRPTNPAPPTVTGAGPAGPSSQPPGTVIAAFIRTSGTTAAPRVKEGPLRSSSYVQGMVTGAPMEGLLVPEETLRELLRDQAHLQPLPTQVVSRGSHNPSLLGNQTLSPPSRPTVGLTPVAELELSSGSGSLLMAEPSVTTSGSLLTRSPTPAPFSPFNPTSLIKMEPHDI

In the case of TACGTA, the binding signal was 1.27 fold enrichment (6-mer frequency, TF over GST control) in assay [1]; 1.37 fold enrichment (6-mer frequency, TF over GST control) in assay [2]; 1.23 fold enrichment (6-mer frequency, TF over GST control) in assay [3]; 1.27 fold enrichment (6-mer frequency, TF over GST control) in assay [4]; 1.33 fold enrichment (6-mer frequency, TF over GST control) in assay [5]; 1.3 fold enrichment (6-mer frequency, TF over GST control) in [6]. In addition, the binding signal in assay [7] was 1.33 fold enrichment (6-mer frequency, TF over GST control); in assay [8], 1.4 fold enrichment (6-mer frequency, TF over GST control); in assay [9] it was 1.49 fold enrichment (6-mer frequency, TF over GST control); in assay [10], 1.4 fold enrichment (6-mer frequency, TF over GST control); in assay [11], 1.3 fold enrichment (6-mer frequency, TF over GST control); in assay [12], 1.38 fold enrichment (6-mer frequency, TF over GST control). The binding signal is 1.42 fold enrichment (6-mer frequency, TF over GST control) in assay [13]; 1.35 fold enrichment (6-mer frequency, TF over GST control) in assay [14]; 1.15 fold enrichment (6-mer frequency, TF over GST control) in assay [15]; 1.31 fold enrichment (6-mer frequency, TF over GST control) in [16]; 1.37 fold enrichment (6-mer frequency, TF over GST control) in [17]; 1.32 fold enrichment (6-mer frequency, TF over GST control) in [18].

Source of the values: article PMC7862700, “An all-to-all approach to the identification of sequence-specific readers for epigenetic DNA modifications on cytosine”.
